Our source for the inhibition values is PubChem BioAssay AID1850 (Southern Research Specialized Biocontainment Screening …, 2009).

The structures appear in SMILES notation. Where “and” joins values, the source holds several entries; their conditions need not be identical. Equal entries are not always repeated. Hit rate of the full screen: of about 310,000 compounds, about 1,000 (0.32%) were called active. These entries were drawn from the full list. Measured potencies and affinities stand elsewhere. Unmarked numbers belong to inactive results. The rule behind the calls is not given here.

This experiment is described as follows: Inhibition of PhoP regulon, Salmonella typhi GFP reporter cells, confirmation, 4 h (AID 1850).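 Note: 0% = induced wells with vehicle and 100% = uninduced wells.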 As to conditions: Salmonella Typhi PhoP-promoter GFP reporter, fluorescence, at 50 µM, stronger effect = higher value.
As a reminder, the inhibition is the drop in the measured response relative to a control, in per cent. As to `N/C(CC(=O)Nc1ccc(F)c(Cl)c1)=N\OC(=O)c1cccs1`, the inhibition was -6.75%. Next, `CC(=O)Cc1nsc(Nc2ccc(C)cc2)n1`: 0.05%.

`COC(=O)c1cc(-c2cccc([N+](=O)[O-])c2)c2c(=O)n(C)c(=O)n(C)c2n1`: the inhibition is 0.74%. For `CC1CCC(C(C)C)C(OC(=O)Cn2c(-c3ccc(F)cc3)[n+](C)c3ccccc32)C1` (configuration not stated), the inhibition was 9.13%. Next, `CC1CCC(C(C)C)C(OC(=O)CSc2nccc(=O)[nH]2)C1` (configuration not stated): -9.72%; `CC1CCC(C(C)C)C(OC(=O)Cn2c(-c3ccc(Br)cc3)[n+](C)c3ccccc32)C1` (configuration not stated): -12.1%. Next, `CC1CCC(C(C)C)C(OC(=O)COC(=O)c2ccccc2N)C1` (configuration not stated): -3.26%. Next, `CC1CCC(C(C)C)C(OC(=O)Cn2c(-c3ccccc3)[n+](C)c3ccccc32)C1` (configuration not stated): 7.04% and -8.34%; `CC1CCC(C(C)C)C(OC(=O)COC(=O)c2ccc(N)cc2)C1` (configuration not stated): -3.86%; `CCOC(=O)c1cnc2ccc(OC)cc2c1NCCN1CCOCC1`: -3.63%. Turning to `COc1ccc(OC)c(NC(=O)c2nnn(CC(=O)Nc3ccc4c(c3)OCO4)c2N)c1`, the inhibition was -17.1%. In the case of `CN(C(=O)C1CCN(S(=O)(=O)c2cccs2)CC1)C1CCCCC1`, the inhibition is -11.4%.

Regarding `CC(=O)Nc1ccc(OCCC[n+]2ccccc2)cc1`, the inhibition was -5.56%. Next, `CCC(C)(C)c1ccc(OCCCC[n+]2cccc(C)c2C)c(C(C)(C)CC)c1`: 9.55%; `Cc1cc(=O)oc2cc(OCCCC[n+]3ccccc3)ccc12`: -6.05%.

For the compound `CCCCOc1ccc(CCN)cc1Cl`, the inhibition was -8.19%. Next, `Cc1ccc[n+](Cc2ccc([N+](=O)[O-])cc2)c1`: -2.48%; `CCC(C)(C)c1ccc(OCCCC[n+]2ccc(C)cc2)c(C(C)(C)CC)c1`: 6.7%; `CC(=O)Nc1ccc(OCCC[n+]2cccc(C(=O)[O-])c2)cc1`: 5.76%. Next, `CCCCCc1ccc(OCCCC[n+]2ccc(C)cc2)c(CCCCC)c1`: -3.58%. Next, `COc1ccc(N(C(C)C(=O)N/N=C/c2ccc(OCC(C)C)cc2)S(C)(=O)=O)cc1` (configuration not stated): -7.5%; `O=c1[nH]c(=O)n(C2CCCCCC2)c(O)c1C=NCc1cccnc1`: 0.08%; `Cn1nc(CC(=O)Nc2ncc(Br)s2)c2ccccc2c1=O`: -7.27%. In the case of `COc1ccc(S(=O)(=O)N2CCCC(C(=O)NC3CC3)C2)cc1Cl` (configuration not stated), the inhibition is 4.9%.

In the case of `CC1CCCN(C2=NC(=O)/C(=C/c3cn(-c4ccccc4)nc3-c3cccc(S(=O)(=O)N(C)C)c3)S2)C1` (configuration not stated), the inhibition was -7.62%. Next, `Cc1cc(Br)c(NC(=O)COC(=O)CSc2nnc(-c3ccc(Cl)cc3)o2)c(Br)c1`: 6%; `Cc1ccc(S(=O)(=O)NCCC(=O)Nc2ccc(Cl)c(Cl)c2)cc1`: -0.17%; `COCc1cc(=O)n2[nH]c(N)nc2n1`: 6.29%.

As to `CCOC(=O)[C@@H]1[C@H]2COc3cc(OC)ccc3[C@@H]2N2C(=O)N(c3ccc(C)cc3)C(=O)[C@]12C`, the inhibition was -2.59%. Take `CC[n+]1c(/C=C/N(C)c2ccccc2)sc2ccc(Cl)cc21`: the inhibition is -2.8%.

For `CCn1c(/C=C/N(C)c2ccccc2)[n+](CC)c2ccc(Cl)cc21`, the inhibition was 20.2%. Next, `Cc1ccc(SCC(=O)NCCSC(C)(C)C)cc1`: -5.44%. Next, `CC(=O)Nc1ccc(S(=O)(=O)NCCCc2ccccc2)cc1`: -4.81%; `Cc1ccc2sc(N(CCCN(C)C)C(=O)c3nc4ccccc4s3)nc2c1C`: 11.1%.

On to `Cc1ccc2nc(N(CCCN(C)C)C(=O)c3ccc(Br)s3)sc2c1`, for which the inhibition was 4.27%. For the compound `CC(NCc1ccc(Cl)cc1Cl)C(O)c1ccccc1` (configuration not stated), the inhibition was -10%. Next, `CSc1ccc(CNC(C)C(O)c2ccccc2)cc1` (configuration not stated): 20.7%; `CC(NCc1ccccc1Cl)C(O)c1ccccc1` (configuration not stated): 3.04%. With `CC(NCc1ccc(Cl)cc1)C(O)c1ccccc1` (configuration not stated), the inhibition is 32.7%. Next, `CCOc1ccc(-c2nc(CSCC(=O)NC3CC3)c(C)o2)cc1`: 5.51%; `O=C(Nc1cc(Cl)ccc1-n1cncn1)c1ccc(F)c(S(=O)(=O)N2CCOCC2)c1`: 6.99%. Next, `CC(C)c1ccc(NC(=S)N2CCN(Cc3ccccc3)CC2)cc1`: 14.4%; `COc1ccc(CC(=O)N2CCC(Nc3nc4ccccc4n3Cc3ccc(F)cc3)CC2)cc1`: 8.15%; `COc1ccc(CNc2nc3ccccc3n2CCN2CCOCC2)cc1`: 14.4%. For `CC(C)=C(NC(=O)c1ccccc1Br)C(=O)NCCc1nc2ccccc2[nH]1`, the inhibition is 3.02%.

For `Cc1ccccc1Nc1nc(Nc2ccccc2C)nc(SC2=NCCS2)n1`, the inhibition is 5.86%.

Turning to `CCCCNC(=S)NCC(c1ccccc1)c1c[nH]c2ccccc12` (configuration not stated), the inhibition was 0.6%.

As for `OC(CNCC(c1ccc(Cl)cc1Cl)c1c[nH]c2ccccc12)c1ccccc1` (configuration not stated), the inhibition was -5.36%. Next, `O=C(O)CCN1C(=O)c2ccc(NC(=O)C(c3ccccc3)c3ccccc3)cc2C1=O`: 3.59%; `Cn1c(=O)c2c(ncn2CC(=O)Nc2nc(-c3ccccc3Cl)cs2)n(C)c1=O`: 21.1%. Next, `Cc1cc(C)c2c(N)c3cccc(C)c3nc2n1`: -7.17%. Next, `CCc1ccc2nc3nc(C)cc(C)c3c(N)c2c1`: -15%. Take `CC(=O)c1ccc(NC(=O)CSc2nc(N)c3cc4c(nc3n2)CCCC4)cc1`: the inhibition is -7.23%. Next, `Cc1cc(C)c(OCC(=O)OCC(=O)NCCC2=CCCCC2)c(C)c1`: 1.39%; `CC12CN3CCN(C1)CC(C)(C3)C2=NN`: 6.55%; `NC(=S)N/N=C/c1c(O)ccc2ccccc12`: -1.9%. Next, `O=C(N/N=C\c1c(O)ccc2ccccc12)c1ccc(O)cc1`: -4.79%; `Cc1ccc(C(=O)N/N=C/c2c(O)ccc3ccccc23)cn1`: -2.29%; `O=c1c2ccccc2nc(N/N=C/c2ccc(O)cc2)n1O`: 10.2%.

As to `Oc1ccc2ccccc2c1/C=N/Nc1ccccc1`, the inhibition is -3.44%. Next, `Cc1ccccc1/C=N/Nc1nc2ccccc2c(=O)n1O`: -20.3%. Next, `CC(C)(C)C(=O)Nc1ccnn1C1CCN(C(=O)c2ccc(Cl)cc2F)CC1`: -1.83%; `Cc1cc(OCc2nc(-c3cccnc3)no2)c(C)cc1Br`: -4.41%; `O=C1[C@@H]2Cc3c([nH]c4ccccc34)C(c3cccc(Br)c3)N2C(=O)CN1C1CCN(Cc2ccccc2)CC1` (some centres not stated): 0.55%. In the case of `CCOc1cc(C(=O)Nc2ccccc2N2CCOCC2)ccc1OCC(=O)N1CCCCC1`, the inhibition is -2.04%. For `C[C@@H]1Cc2c(O)c(O)cc(O)c2C(=O)O1`, the inhibition is 6.45%.

As to `CC1Oc2cc3c(-c4c(O)cc(O)c5c(O)c6c(cc45)OC(C)C(C)C6=O)c(O)cc(O)c3c(O)c2C(=O)C1C` (configuration not stated), the inhibition was 15.3%. Next, `Cc1cnc(C(=O)NC2CC(C)(C)Cc3c2cnn3-c2cccc(F)c2)cn1` (configuration not stated): -5.99%; `NC(=O)c1ccc(SCC(=O)OCC(=O)NCc2ccco2)c([N+](=O)[O-])c1`: -1.63%. Next, `Nc1nnc(-c2ccccc2)c(-c2ccccc2)n1`: -9.89%; `Nc1nc(N)nc(-c2cccc(Cl)c2Cl)n1`: -6.05%; `CC(=O)N1CCN(S(=O)(=O)c2cccc(C(=O)Nc3ccccc3N3CCCC3)c2)CC1`: -2.62%.

As to `O=C(O)[C@H](Cc1ccccc1)NC(=O)N1CCOCC1`, the inhibition is -2.76%.

For the compound `O=C(CCNC(=O)c1ccc(Br)cc1)NCc1cccnc1`, the inhibition is -2.13%. For the compound `COc1ccc2c(C(=O)CN3CCN(CCO)CC3)c[nH]c2c1`, the inhibition is -2.19%. Next, `COc1ccc2[nH]cc(C(=O)CCl)c2c1`: 30.9%; `CCc1nc(SCC#N)c(C#N)cc1C`: -1.52%; `CC(CCc1ccccc1)NCc1cccc2ccccc12` (configuration not stated): -6.36%. Next, `CNC[C@@H](C)NC[C@@H](Cc1ccccc1)NCCc1ccccc1`: 19.6%. Next, `CCC[C@H](CN[C@@H](CNC)[C@H](C)O)NCCc1ccc(OC)cc1`: -14.6%. As for `COc1ccccc1CCNCc1cccc(C(F)(F)F)c1`, the inhibition is 2.37%. As for `CCC[C@@H](CN[C@@H](CNC)[C@H](C)CC)NCC1CCC(C(C)(C)C)CC1` (some centres not stated), the inhibition was 11.1%.

On to `CC(Cc1cccc(C(F)(F)F)c1)NCCOC(=O)c1ccccc1` (configuration not stated), for which the inhibition was 12.2% and -11.7%. Next, `Cc1cc(C)n2c(Nc3ccc4c(c3)OCCO4)c(-c3ccccc3)nc2n1`: -10.2%; `CCCCN1C(=O)C2NN=C(C(=O)OCC)C2C1=O` (configuration not stated): 8.14%; `Cc1ccc(-n2nc3c(c2NC(=O)c2ccc4c(c2)OCO4)CS(=O)(=O)C3)cc1C`: -5.55%. Next, `COc1ccccc1N1C(=O)c2ccccc2NC1c1cc(OC)c(OC)c(OC)c1` (configuration not stated): 2.7%; `CCc1ccccc1NC(=O)C1CCN(C(=O)c2ccc([N+](=O)[O-])cc2)CC1`: -0.4%. Next, `O=C(NCc1ccc(OC(F)(F)F)cc1)C1CC2Cn3c(nc4ccccc43)C2N1Cc1ccccc1` (configuration not stated): 2.43%.

For the compound `N#Cc1c(-c2ccccc2)cc(-c2ccc(O)cc2)nc1N`, the inhibition is -7.46%. As to `O=C(COC(=O)c1ccccc1[N+](=O)[O-])NC(=O)c1ccccc1`, the inhibition is -0.26%. Regarding `CCNC(=O)Cn1c(=O)c(=O)n(Cc2ccccc2)c2ccc(Cl)cc21`, the inhibition is -13.1%.
